{
  "source": "paper PMC11006913",
  "experiment_in_all_cases": "PBM; 200 nM protein, PBS",
  "details_in_all_cases": "dsDNA, one strand shown",
  "key": {"SHOX [1]": {"target": "SHOX (Homo sapiens, UniProt O15266 103-189)", "sequence (O15266 103-189)": "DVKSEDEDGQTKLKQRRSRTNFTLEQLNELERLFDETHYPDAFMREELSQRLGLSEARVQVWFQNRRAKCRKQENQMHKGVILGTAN"}, "PRRX1 [2]": {"target": "PRRX1 (Homo sapiens, UniProt P54821 80-166, F113S)", "sequence (P54821 80-166 F113S)": "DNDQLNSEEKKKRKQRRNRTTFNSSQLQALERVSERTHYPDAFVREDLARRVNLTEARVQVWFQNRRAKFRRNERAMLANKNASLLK"}, "SHOX [3]": {"target": "SHOX (Homo sapiens, UniProt O15266 103-189, R173C)", "sequence (O15266 103-189 R173C)": "as the sequence (O15266 103-189) above, with R71C counted along it"}, "PRRX1 [4]": {"target": "PRRX1 (Homo sapiens, UniProt P54821 80-166)", "sequence (P54821 80-166)": "as the sequence (P54821 80-166 F113S) above, with S34F counted along it"}, "HOXC9 [5]": {"target": "HOXC9 (Homo sapiens, UniProt P31274 178-260, K195R)", "sequence (P31274 178-260 K195R)": "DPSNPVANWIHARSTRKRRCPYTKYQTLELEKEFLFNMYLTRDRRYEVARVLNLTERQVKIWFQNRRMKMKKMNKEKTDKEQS"}, "HOXC9 [6]": {"target": "HOXC9 (Homo sapiens, UniProt P31274 178-260)", "sequence (P31274 178-260)": "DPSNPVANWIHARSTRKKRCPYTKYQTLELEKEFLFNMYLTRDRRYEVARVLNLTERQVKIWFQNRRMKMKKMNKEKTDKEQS"}, "HOXC9 [7]": {"target": "HOXC9 (Homo sapiens, UniProt P31274 178-260, R193K)", "sequence (P31274 178-260 R193K)": "as the sequence (P31274 178-260) above, with R16K counted along it"}, "HOXC9 [8]": {"target": "HOXC9 (Homo sapiens, UniProt P31274 178-260, R222W)", "sequence (P31274 178-260 R222W)": "as the sequence (P31274 178-260) above, with R45W counted along it"}, "HOXB9 [9]": {"target": "HOXB9 (Homo sapiens, UniProt P17482 171-250)", "sequence (P17482 171-250)": "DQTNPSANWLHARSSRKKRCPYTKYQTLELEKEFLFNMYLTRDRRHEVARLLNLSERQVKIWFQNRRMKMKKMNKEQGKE"}, "HOXB9 [10]": {"target": "HOXB9 (Homo sapiens, UniProt P17482 171-250, R186Q)", "sequence (P17482 171-250 R186Q)": "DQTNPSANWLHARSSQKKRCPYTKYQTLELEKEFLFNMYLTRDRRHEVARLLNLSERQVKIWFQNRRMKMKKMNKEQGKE"}, "PAX4 [11]": {"target": "T1, PAX4 (Homo sapiens, UniProt O43316 9-242, R200K)", "T1 sequence": "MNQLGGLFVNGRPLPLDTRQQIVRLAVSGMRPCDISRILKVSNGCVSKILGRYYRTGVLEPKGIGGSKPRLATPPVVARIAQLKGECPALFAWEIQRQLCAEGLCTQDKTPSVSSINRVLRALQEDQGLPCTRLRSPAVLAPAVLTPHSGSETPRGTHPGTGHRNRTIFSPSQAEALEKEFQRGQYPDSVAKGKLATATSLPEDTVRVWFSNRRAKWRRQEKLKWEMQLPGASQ"}, "PAX4 [12]": {"target": "T2, PAX4 (Homo sapiens, UniProt O43316 9-242)", "T2 sequence": "T1 sequence with K192R"}, "MSX2 [13]": {"target": "MSX2 (Homo sapiens, UniProt P35548 130-214, R199I)", "sequence (P35548 130-214 R199I)": "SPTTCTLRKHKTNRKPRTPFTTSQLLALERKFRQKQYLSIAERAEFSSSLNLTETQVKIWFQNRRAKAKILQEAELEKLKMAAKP"}, "PAX4 [14]": {"target": "T3, PAX4 (Homo sapiens, UniProt O43316 9-242, R200Q)", "T3 sequence": "T1 sequence with K192Q"}, "PAX4 [15]": {"target": "T4, PAX4 (Homo sapiens, UniProt O43316 9-242, F177V)", "T4 sequence": "T1 sequence with F169V, K192R"}, "MSX2 [16]": {"target": "MSX2 (Homo sapiens, UniProt P35548 130-214)", "sequence (P35548 130-214)": "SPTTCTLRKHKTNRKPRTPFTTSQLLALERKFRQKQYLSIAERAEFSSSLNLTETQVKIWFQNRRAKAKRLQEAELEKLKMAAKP"}, "PAX4 [17]": {"target": "T5, PAX4 (Homo sapiens, UniProt O43316 9-242, F177Y)", "T5 sequence": "T1 sequence with F169Y, K192R"}, "MSX2 [18]": {"target": "MSX2 (Homo sapiens, UniProt P35548 130-214, F161Y)", "sequence (P35548 130-214 F161Y)": "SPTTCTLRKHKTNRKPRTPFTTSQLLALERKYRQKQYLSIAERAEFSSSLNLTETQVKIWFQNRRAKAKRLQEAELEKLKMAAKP"}, "PAX4 [19]": {"target": "T6, PAX4 (Homo sapiens, UniProt O43316 9-242, R227W)", "T6 sequence": "T1 sequence with K192R, R219W"}, "HOXB6 [20]": {"target": "HOXB6 (Homo sapiens, UniProt P17509 132-218, K202E)", "sequence (P17509 132-218 K202E)": "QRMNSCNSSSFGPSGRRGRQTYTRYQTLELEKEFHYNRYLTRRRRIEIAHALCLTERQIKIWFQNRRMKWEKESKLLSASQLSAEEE"}, "HOXB6 [21]": {"target": "HOXB6 (Homo sapiens, UniProt P17509 132-218)", "sequence (P17509 132-218)": "as the sequence (P17509 132-218 K202E) above, with E71K counted along it"}, "HOXC10 [22]": {"target": "HOXC10 (Homo sapiens, UniProt Q9NYD6 254-340)", "sequence (Q9NYD6 254-340)": "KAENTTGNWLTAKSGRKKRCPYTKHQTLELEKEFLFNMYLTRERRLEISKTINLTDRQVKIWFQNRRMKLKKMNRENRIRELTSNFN"}, "HOXC10 [23]": {"target": "HOXC10 (Homo sapiens, UniProt Q9NYD6 254-340, K271E)", "sequence (Q9NYD6 254-340 K271E)": "as the sequence (Q9NYD6 254-340) above, with K18E counted along it"}, "ALX1 [24]": {"target": "ALX1 (Homo sapiens, UniProt Q15699 118-204, L144V)", "sequence (Q15699 118-204 L144V)": "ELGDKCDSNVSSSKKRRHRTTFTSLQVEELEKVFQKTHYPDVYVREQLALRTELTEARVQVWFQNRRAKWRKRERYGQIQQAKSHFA"}, "ALX3 [25]": {"target": "ALX3 (Homo sapiens, UniProt O95076 139-225, N203Q)", "sequence (O95076 139-225 N203Q)": "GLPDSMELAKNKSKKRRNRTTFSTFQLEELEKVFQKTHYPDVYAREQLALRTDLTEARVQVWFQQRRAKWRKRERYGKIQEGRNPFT"}, "ALX1 [26]": {"target": "ALX1 (Homo sapiens, UniProt Q15699 118-204, L144R)", "sequence (Q15699 118-204 L144R)": "as the sequence (Q15699 118-204 L144V) above, with V27R counted along it"}, "ALX3 [27]": {"target": "ALX3 (Homo sapiens, UniProt O95076 139-225)", "sequence (O95076 139-225)": "as the sequence (O95076 139-225 N203Q) above, with Q65N counted along it"}, "ALX3 [28]": {"target": "ALX3 (Homo sapiens, UniProt O95076 139-225, L168Q)", "sequence (O95076 139-225 L168Q)": "as the sequence (O95076 139-225 N203Q) above, with L30Q, Q65N counted along it"}, "ALX3 [29]": {"target": "ALX3 (Homo sapiens, UniProt O95076 139-225, L168V)", "sequence (O95076 139-225 L168V)": "as the sequence (O95076 139-225 N203Q) above, with L30V, Q65N counted along it"}, "ALX1 [30]": {"target": "ALX1 (Homo sapiens, UniProt Q15699 118-204)", "sequence (Q15699 118-204)": "as the sequence (Q15699 118-204 L144V) above, with V27L counted along it"}, "ALX3 [31]": {"target": "ALX3 (Homo sapiens, UniProt O95076 139-225, N203S)", "sequence (O95076 139-225 N203S)": "as the sequence (O95076 139-225 N203Q) above, with Q65S counted along it"}},
  "note": "Positions count from the first letter of the chain named.",
  "data": [
    {"sequence": "GGAGGGAA", "values": [
      {"measurement": "binding signal", "setting": "SHOX [1]", "value": "7.13 upbm affinity estimate (log intensity, higher = more binding, comparable within an allelic series)"},
      {"measurement": "binding signal", "setting": "PRRX1 [2]", "value": "9.41 upbm affinity estimate (log intensity, higher = more binding, comparable within an allelic series)"},
      {"measurement": "binding signal", "setting": "SHOX [3]", "value": "7.16 upbm affinity estimate (log intensity, higher = more binding, comparable within an allelic series)"},
      {"measurement": "binding signal", "setting": "PRRX1 [4]", "value": "9.45 upbm affinity estimate (log intensity, higher = more binding, comparable within an allelic series)"}
    ]},
    {"sequence": "CCCCCGGG", "values": [
      {"measurement": "binding signal", "setting": "SHOX [1]", "value": "6.93 upbm affinity estimate (log intensity, higher = more binding, comparable within an allelic series)"},
      {"measurement": "binding signal", "setting": "HOXC9 [5]", "value": "9.28 upbm affinity estimate (log intensity, higher = more binding, comparable within an allelic series)"},
      {"measurement": "binding signal", "setting": "HOXC9 [6]", "value": "9.39 upbm affinity estimate (log intensity, higher = more binding, comparable within an allelic series)"},
      {"measurement": "binding signal", "setting": "SHOX [3]", "value": "6.97 upbm affinity estimate (log intensity, higher = more binding, comparable within an allelic series)"},
      {"measurement": "binding signal", "setting": "HOXC9 [7]", "value": "9.25 upbm affinity estimate (log intensity, higher = more binding, comparable within an allelic series)"},
      {"measurement": "binding signal", "setting": "HOXC9 [8]", "value": "9.53 upbm affinity estimate (log intensity, higher = more binding, comparable within an allelic series)"}
    ]},
    {"sequence": "AATTAGGA", "values": [
      {"measurement": "binding signal", "setting": "SHOX [1]", "value": "11.4 upbm affinity estimate (log intensity, higher = more binding, comparable within an allelic series)"},
      {"measurement": "binding signal", "setting": "HOXB9 [9]", "value": "10.3 upbm affinity estimate (log intensity, higher = more binding, comparable within an allelic series)"},
      {"measurement": "binding signal", "setting": "SHOX [3]", "value": "9.06 upbm affinity estimate (log intensity, higher = more binding, comparable within an allelic series)"},
      {"measurement": "binding signal", "setting": "HOXB9 [10]", "value": "10.2 upbm affinity estimate (log intensity, higher = more binding, comparable within an allelic series)"}
    ]},
    {"sequence": "AATTAGAG", "values": [
      {"measurement": "binding signal", "setting": "SHOX [1]", "value": "11.6 upbm affinity estimate (log intensity, higher = more binding, comparable within an allelic series)"},
      {"measurement": "binding signal", "setting": "PAX4 [11]", "value": "11.7 upbm affinity estimate (log intensity, higher = more binding, comparable within an allelic series)"},
      {"measurement": "binding signal", "setting": "PAX4 [12]", "value": "12.2 upbm affinity estimate (log intensity, higher = more binding, comparable within an allelic series)"},
      {"measurement": "binding signal", "setting": "MSX2 [13]", "value": "12.1 upbm affinity estimate (log intensity, higher = more binding, comparable within an allelic series)"},
      {"measurement": "binding signal", "setting": "PAX4 [14]", "value": "12 upbm affinity estimate (log intensity, higher = more binding, comparable within an allelic series)"},
      {"measurement": "binding signal", "setting": "SHOX [3]", "value": "9.13 upbm affinity estimate (log intensity, higher = more binding, comparable within an allelic series)"},
      {"measurement": "binding signal", "setting": "PAX4 [15]", "value": "10.4 upbm affinity estimate (log intensity, higher = more binding, comparable within an allelic series)"},
      {"measurement": "binding signal", "setting": "MSX2 [16]", "value": "13.3 upbm affinity estimate (log intensity, higher = more binding, comparable within an allelic series)"},
      {"measurement": "binding signal", "setting": "PAX4 [17]", "value": "10.9 upbm affinity estimate (log intensity, higher = more binding, comparable within an allelic series)"},
      {"measurement": "binding signal", "setting": "MSX2 [18]", "value": "13.1 upbm affinity estimate (log intensity, higher = more binding, comparable within an allelic series)"},
      {"measurement": "binding signal", "setting": "PAX4 [19]", "value": "10.8 upbm affinity estimate (log intensity, higher = more binding, comparable within an allelic series)"}
    ]},
    {"sequence": "GCAGAGCC", "values": [
      {"measurement": "binding signal", "setting": "SHOX [1]", "value": "7.11 upbm affinity estimate (log intensity, higher = more binding, comparable within an allelic series)"},
      {"measurement": "binding signal", "setting": "HOXB6 [20]", "value": "8.95 upbm affinity estimate (log intensity, higher = more binding, comparable within an allelic series)"},
      {"measurement": "binding signal", "setting": "SHOX [3]", "value": "7.16 upbm affinity estimate (log intensity, higher = more binding, comparable within an allelic series)"},
      {"measurement": "binding signal", "setting": "HOXB6 [21]", "value": "8.72 upbm affinity estimate (log intensity, higher = more binding, comparable within an allelic series)"}
    ]},
    {"sequence": "GGCGCGAA", "values": [
      {"measurement": "binding signal", "setting": "SHOX [1]", "value": "7.15 upbm affinity estimate (log intensity, higher = more binding, comparable within an allelic series)"},
      {"measurement": "binding signal", "setting": "HOXC10 [22]", "value": "10.1 upbm affinity estimate (log intensity, higher = more binding, comparable within an allelic series)"},
      {"measurement": "binding signal", "setting": "SHOX [3]", "value": "7.19 upbm affinity estimate (log intensity, higher = more binding, comparable within an allelic series)"},
      {"measurement": "binding signal", "setting": "HOXC10 [23]", "value": "10.1 upbm affinity estimate (log intensity, higher = more binding, comparable within an allelic series)"}
    ]},
    {"sequence": "ACAAATTA", "values": [
      {"measurement": "binding signal", "setting": "SHOX [1]", "value": "11.4 upbm affinity estimate (log intensity, higher = more binding, comparable within an allelic series)"},
      {"measurement": "binding signal", "setting": "PAX4 [11]", "value": "11.7 upbm affinity estimate (log intensity, higher = more binding, comparable within an allelic series)"},
      {"measurement": "binding signal", "setting": "PAX4 [12]", "value": "12.3 upbm affinity estimate (log intensity, higher = more binding, comparable within an allelic series)"},
      {"measurement": "binding signal", "setting": "MSX2 [13]", "value": "12 upbm affinity estimate (log intensity, higher = more binding, comparable within an allelic series)"},
      {"measurement": "binding signal", "setting": "ALX1 [24]", "value": "11.3 upbm affinity estimate (log intensity, higher = more binding, comparable within an allelic series)"},
      {"measurement": "binding signal", "setting": "ALX3 [25]", "value": "8.4 upbm affinity estimate (log intensity, higher = more binding, comparable within an allelic series)"},
      {"measurement": "binding signal", "setting": "PAX4 [14]", "value": "12.2 upbm affinity estimate (log intensity, higher = more binding, comparable within an allelic series)"},
      {"measurement": "binding signal", "setting": "SHOX [3]", "value": "9.08 upbm affinity estimate (log intensity, higher = more binding, comparable within an allelic series)"},
      {"measurement": "binding signal", "setting": "ALX1 [26]", "value": "10.9 upbm affinity estimate (log intensity, higher = more binding, comparable within an allelic series)"},
      {"measurement": "binding signal", "setting": "PAX4 [15]", "value": "10.5 upbm affinity estimate (log intensity, higher = more binding, comparable within an allelic series)"},
      {"measurement": "binding signal", "setting": "MSX2 [16]", "value": "13.3 upbm affinity estimate (log intensity, higher = more binding, comparable within an allelic series)"},
      {"measurement": "binding signal", "setting": "ALX3 [27]", "value": "12.2 upbm affinity estimate (log intensity, higher = more binding, comparable within an allelic series)"},
      {"measurement": "binding signal", "setting": "PAX4 [17]", "value": "11 upbm affinity estimate (log intensity, higher = more binding, comparable within an allelic series)"},
      {"measurement": "binding signal", "setting": "ALX3 [28]", "value": "10.1 upbm affinity estimate (log intensity, higher = more binding, comparable within an allelic series)"},
      {"measurement": "binding signal", "setting": "ALX3 [29]", "value": "9.54 upbm affinity estimate (log intensity, higher = more binding, comparable within an allelic series)"},
      {"measurement": "binding signal", "setting": "MSX2 [18]", "value": "12.9 upbm affinity estimate (log intensity, higher = more binding, comparable within an allelic series)"},
      {"measurement": "binding signal", "setting": "PAX4 [19]", "value": "11 upbm affinity estimate (log intensity, higher = more binding, comparable within an allelic series)"},
      {"measurement": "binding signal", "setting": "ALX1 [30]", "value": "12 upbm affinity estimate (log intensity, higher = more binding, comparable within an allelic series)"},
      {"measurement": "binding signal", "setting": "ALX3 [31]", "value": "8.51 upbm affinity estimate (log intensity, higher = more binding, comparable within an allelic series)"}
    ]}
  ]
}
